The values below come from PubChem BioAssay (NCATS).

Results filed as inconclusive are left out. Active and inactive are the calls of the source. Unless noted, the call rests on the fitted dose curve; in most records, active means well fitted curve in the direction sought with a large enough effect; inconclusive means small, poorly fitted or top-dose-only effect, or another doubt; inactive means no such curve, though single readings can be large; an effect the other way counts as inactive or inconclusive.

In test [1] the target is Aldehyde dehydrogenase, mitochondrial (Homo sapiens) (UniProt P05091). Description: qHTS for Inhibitors of the Aldehyde Dehydrogenase Family (ALDH2) Confirmatory screens (AID 2061303; active means well fitted inhibition curve with a large enough effect; title and protocol of this record describe different tests; further: nearly all actives have a fitted effect of over 45% in size; further: potency means the concentration at half of the fitted maximal effect). Background: qHTS replaces the single test concentration by a dilution series.
Test [2] is described as follows: qHTS for Inhibitors of the Aldehyde Dehydrogenase Family (ALDH1A2, ALDH1A3, ALDH2, ALDH3A1) (AID 2061307). Further: nearly all actives have a fitted effect of over 50% in size. On Potency: test system not described further here; potency means the concentration at half of the fitted maximal effect.
For test [3], the target named is Aldehyde dehydrogenase, mitochondrial (Homo sapiens) (UniProt P05091). Description: qHTS for Inhibitors of the Aldehyde Dehydrogenase Family (ALDH2) Primary screen (AID 2061308). Further: nearly all actives have a fitted effect of over 55% in size. Further: potency means the concentration at half of the fitted maximal effect.
Test [4] concerns the target Retinaldehyde dehydrogenase 3 (Homo sapiens) (UniProt P47895). Description: qHTS for Inhibitors of the Aldehyde Dehydrogenase Family (ALDH1A3) Confirmatory screens (AID 2061311). Further: nearly all actives have a fitted effect of over 60% in size. Further: potency means the concentration at half of the fitted maximal effect.
The target of test [5] is Retinal dehydrogenase 2 (Homo sapiens) (UniProt O94788). Description: qHTS for Inhibitors of the Aldehyde Dehydrogenase Family (ALDH1A2) Confirmation screens (AID 2061314). Further: nearly all actives have a fitted effect of over 65% in size. Further: potency means the concentration at half of the fitted maximal effect.
The target in test [6] is Retinaldehyde dehydrogenase 3 (Homo sapiens) (UniProt P47895). Description: qHTS for Inhibitors of the Aldehyde Dehydrogenase Family (ALDH1A3) Primary screen (AID 2061315).
Test [7] concerns the target Aldehyde dehydrogenase 1A1 (Homo sapiens) (UniProt P00352). Description: qHTS for Inhibitors of the Aldehyde Dehydrogenase Family (ALDH1A1) Confirmatory screens (AID 2061316). Further: nearly all actives have a fitted effect of over 65% in size. Further: potency means the concentration at half of the fitted maximal effect.

As for `O=C(CSc1nnc(-c2cccc(S(=O)(=O)N3CCCC3)c2)n1-c1ccccc1)Nc1ccc(F)cc1`, the Potency result in test [1], in test [2], in test [3], in test [4], in test [5] and in test [6] was “inactive” throughout. In test [7], the Potency entry is “inactive”.

For the compound `Cc1ccc(OCCn2c(CCNC(=O)c3cccc(Cl)c3)nc3ccccc32)cc1`, the Potency result in test [1], in test [2], in test [3], in test [4], in test [5] and in test [6] was “inactive” throughout.

On to `COc1ccc(C2=Nn3c(nnc3-c3cccc(OC)c3)SC2)cc1`, for which the Potency result in test [1], in test [3], in test [4], in test [5], in test [6] and in test [7] was “inactive” in each case. The Potency in test [2] is 12.7 µM (active).

For the compound `O=[N+]([O-])c1ccc(S(=O)(=O)c2ccc(Cl)cc2)nc1`, the Potency is 0.504 µM (active) in test [1]; 2.82 µM (active) in test [2]; 0.251 µM (active) in test [3]; 28.2 µM (active) in test [4]; 3.16 µM (active) in test [5]; 0.283 µM (active) in test [7].

For `Cc1cc(N2C(=O)c3ccccc3C2=O)n[nH]1`, the Potency result in test [1], in test [2], in test [3], in test [4], in test [5] and in test [6] was “inactive” throughout. In addition, in test [7], the Potency entry was “inactive”.

As to `COc1cc(F)cc(F)c1[S+](=O)([O-])N1CCN([S+](=O)([O-])c2ccc3c(c2)OCCO3)CC1`, the Potency entry in test [1], in test [2], in test [3], in test [4], in test [5] and in test [6] was “inactive” throughout. Moreover, the Potency result in test [7] was “inactive”.

On to `N#CSc1cc(SC#N)c(N)nc1N`, for which the Potency in test [1] is 14.1 µM (active); in test [2] it was 5.62 µM (active); in test [3], 3.55 µM (active); in test [4], 10.1 µM (active); in test [5] it was 1.79 µM (active); in test [7], 0.896 µM (active). Also, the Potency entry in test [6] is “inactive”.

Take `Cc1cccc(OC2=NS(=O)(=O)c3ccccc32)c1`: the Potency entry in test [1], in test [2], in test [3], in test [4], in test [5] and in test [6] was “inactive” throughout. The Potency result in test [7] was “inactive”.

`Cc1ccc2nc(-c3ccccn3)c(Nc3ccccc3C)n2c1`: the Potency result in test [1], in test [2], in test [3], in test [4], in test [5] and in test [6] was “inactive” throughout. The Potency entry in test [7] was “inactive”.
